KLF5 inhibitor – kruppel-like factor 5 inhibition; DLD-1 KLF5 promoter-luciferase reporter, luminescence; inhibition, % at 5 µM; 0.23% of 290,000 active;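 active = inhibition above a per-plate limit of that plate's mean compound inhibition plus 3 SD, cut at about 60% in these data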;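 also: 0% = DMSO wells and 100% = LY294002 at 200 µM; higher means less KLF5 promoter-driven luciferase light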
697 NFkB inh – inhibitors of the PMA/ionomycin-induced NF-kB reporter in 697 B cells; 0.33% of 330,000 active; 697 B-cell NF-kB luciferase reporter, 16 h; inhibition, % at 4 µM; in the data active = inhibition above about 35%
Mdm2-MdmX inh – human Mdm2/MdmX binding inhibition; inhibition, % at 8 µM; SaOS-2 split-luciferase Mdm2/MdmX complementation, luminescence; O15151+Q00987; AID 485346; 3% of 330,000 active;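 active = inhibition of at least 50% at 8 µM in the primary screen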
Target sequence (O15151 whole entry, looked up): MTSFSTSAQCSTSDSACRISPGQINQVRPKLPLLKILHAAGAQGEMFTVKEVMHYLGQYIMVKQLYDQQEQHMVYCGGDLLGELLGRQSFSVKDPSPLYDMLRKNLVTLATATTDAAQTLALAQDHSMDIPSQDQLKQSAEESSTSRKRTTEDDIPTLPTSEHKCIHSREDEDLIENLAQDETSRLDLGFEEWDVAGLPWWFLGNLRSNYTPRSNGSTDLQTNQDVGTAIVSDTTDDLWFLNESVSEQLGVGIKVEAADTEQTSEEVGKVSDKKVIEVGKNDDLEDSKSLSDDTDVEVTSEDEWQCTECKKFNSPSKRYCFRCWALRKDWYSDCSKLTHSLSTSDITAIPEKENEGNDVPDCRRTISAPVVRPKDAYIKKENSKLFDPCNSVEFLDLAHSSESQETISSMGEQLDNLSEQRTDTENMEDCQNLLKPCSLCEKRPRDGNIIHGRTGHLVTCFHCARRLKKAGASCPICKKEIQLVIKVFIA
Target sequence (Q00987 whole entry, looked up): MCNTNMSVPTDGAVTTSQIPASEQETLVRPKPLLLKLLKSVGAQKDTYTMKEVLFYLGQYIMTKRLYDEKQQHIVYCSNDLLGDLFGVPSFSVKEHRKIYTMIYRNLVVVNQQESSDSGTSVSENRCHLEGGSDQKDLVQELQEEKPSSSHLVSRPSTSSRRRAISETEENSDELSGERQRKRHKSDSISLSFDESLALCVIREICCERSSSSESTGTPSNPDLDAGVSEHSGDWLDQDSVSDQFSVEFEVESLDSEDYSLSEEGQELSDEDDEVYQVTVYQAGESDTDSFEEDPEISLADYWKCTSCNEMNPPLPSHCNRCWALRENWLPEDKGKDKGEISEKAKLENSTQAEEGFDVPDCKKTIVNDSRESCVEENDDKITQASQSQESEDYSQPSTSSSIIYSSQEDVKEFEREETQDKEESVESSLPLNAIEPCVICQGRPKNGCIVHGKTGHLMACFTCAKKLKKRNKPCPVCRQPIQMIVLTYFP
Gli-Sufu block – Gli-Sufu pathway antagonism; Sufu-KO-LIGHT fibroblasts, Gli luciferase reporter luminescence; inhibition, % at 5 µM; 0.74% of 340,000 active; AID 588413;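 active = inhibition above about 55%, limit read from the data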;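 also: 0% = DMSO-treated cells and 100% = wells with medium but no cells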
Jurkat NFkB inh – inhibitors of the PMA/ionomycin-induced NF-kB reporter in Jurkat cells; PMA/ionomycin-induced NF-kB luciferase reporter, luminescence; 0.53% of 330,000 active; inhibition, % at 4 µM; in the data active = inhibition above about 50%
aSyn 5UTR inh – 5' untranslated region of α-synuclein, MLPCN primary screen; alpha-synuclein 5'UTR reporter, inhibitor activity; inhibition, % (tested at 7.5 µM); 0.82% of 300,000 active; in the data active = inhibition above about 60%; inconclusive = no clear call, values can overlap the other calls;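 also: H4 neuroglioblastoma cells stably carrying SNCA 5'UTR luciferase fusion; 0% = DMSO wells and 100% = positive control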
Jurkat NFkB conf – lowers PMA/ionomycin-induced NF-kB signal in Jurkat cells; shares compounds with Jurkat NFkB inh; Jurkat NF-kB luciferase, 16 h; inhibition, % at 4 µM; 27% of 2,700 active; AID 435020;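 active = inhibition reaching about 45% at 4 µM in either replicate, limit read from the data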;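 also: plate controls were PMA/ionomycin stimulated DMSO wells for no effect and unstimulated DMSO wells for full effect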
697 NFkB conf – inhibitors of the PMA/ionomycin-induced NF-kB reporter in 697 B cells, retest | 697 B-cell NF-kB luciferase, 16 h | shares compounds with 697 NFkB inh | inhibition, % at 4 µM | 35% of 2,000 active; in the data active = inhibition mostly above about 28%, no sharp cut-off; inactive = mostly below about 22%
Active calls of the source: *; ? = inconclusive; . = no result given. A selection: hits, their analogues and other compounds. The true share with any hit is near 4.1%.

SMILES	KLF5 inhibitor	697 NFkB inh	Mdm2-MdmX inh	Gli-Sufu block	Jurkat NFkB inh	aSyn 5UTR inh	Jurkat NFkB conf	697 NFkB conf
COc1cccc([C@@H]2Oc3ccc(OC)cc3C(=O)[C@H]2O)c1	-175.8	-139.8	-2.7	-10.9	-156.6	-138.4	-97.8	.
OC1Cc2ccccc2C1Nc1cccc(C(F)(F)F)c1 (stereo not given)	.	.	.	7.9	.	.	.	.
COc1ccc(OC)c(NC(=O)CSc2ncnc3c2cnn3-c2ccccc2Cl)c1	-8.4	71.1*	-12.1	75.6*	50.3*	-2.3	65.3*	49.6*
COc1cc(C2=NOC(C(=O)NCc3cccs3)C2)cc(OC)c1OC (stereo not given)	42.5	-66.7	42.8	2.7	50.3*	24.1	36.1	.
Cc1c(O)ccc(/C=N/Nc2ncccc2[N+](=O)[O-])c1O	-21.4	-370.9	-64.9	-108.3	-131.2	-38.5	.	-277.8
CC1(C)CCC[C@@]2(C)CC=C(C(=O)O)[C@@H]3C[C@]312	.	11.2	21.3	2.7	3.4	2.1	.	.
O=C1C(=O)N(Cc2ccccc2)C(=O)N1CCOc1ccccc1	-11.8	9.0	14.2	-2.4	-0.1	.	.	.
Cc1sc2ncnc(N3CCN(CCOc4ccc(Cl)cc4)CC3)c2c1C	-5.5	55.6*	6.6	74.0*	57.0*	-40.1	46.3	35.2*
Cc1cc(NC(=O)COC(=O)c2ccc(S(=O)(=O)N3CCCc4ccccc43)cc2)no1	63.5*	-26.0	41.3	20.0	51.5*	46.2	39.1	.
Cc1nnc(NC(=O)Nc2cccc(Cl)c2)s1	-67.2	-53.6	15.6	-44.1	-34.7	-122.5	.	.
CN1CCN(c2ccc(NC(=O)c3ccc(Oc4ccccc4)cc3)cc2)CC1	-43.2	-2.2	16.6	1.2	-14.5	-21.8	.	.
O=C(O)c1ccccc1-c1ccccc1C(=O)Nc1ccc2c(c1)CCC2	-39.0	0.0	0.8	0.9	-8.8	11.9	.	.
O=C(CCSc1ccc(F)cc1)NNC(=O)c1ccccc1Cl	.	15.1	-5.4	4.1	-7.9	.	.	.
COc1cccc(NC(=S)NCCC(c2ccccc2)c2ccccc2)c1	-6.9	16.1	27.8	-21.9	-9.6	-1.2	.	.
O=C(COC(=O)c1ccccc1Br)Nc1ccccc1F	14.0	0.9	-1.4	0.9	-0.8	-4.2	.	.
CCOc1ccc(C(=O)OCC(=O)Nc2ccc(SC(F)F)cc2)cc1OCC	-8.9	16.8	7.3	-2.8	-22.7	7.8	.	.
CCOC(=O)C1CCN(S(=O)(=O)c2ccc3c(c2)N(C(C)=O)CC(C)S3)CC1 (stereo not given)	3.3	-13.4	21.2	49.9	22.1	1.5	.	.
COc1ccc(OC)c(C(=O)NC(CC(N)=O)c2ccc(NCCN3CCCC3)c([N+](=O)[O-])c2)c1 (stereo not given)	-12.3	16.7	-7.0	4.0	-11.2	15.2	.	.
Cc1cc(C)n2nc(C(=O)Nc3ccc4c(c3)OCO4)cc2n1	-130.0	-164.3	-56.4	-71.0	-188.2	-84.3	-79.6	.
COc1ccc2oc(=N)c(C(=O)Nc3ccccc3Cl)cc2c1	-141.8	-196.3	-91.4	-93.8	-160.1	-208.9	-92.0	.
Cc1ccccc1NC(=O)CSc1nc(Nc2ccccc2)nc(N2CCOCC2)n1	9.1	16.5	19.6	15.2	9.7	27.7	.	.
C[C@H](NC(=O)c1nc[nH]c1C(=O)N[C@@H](C)C(=O)OCc1ccccc1)C(=O)OCc1ccccc1	-12.9	55.6*	-7.2	0.4	51.3*	-2.0	85.5*	60.0*
COC(=O)c1sccc1N/N=C/c1cccc(OC)c1O	-43.7	-299.1	-75.2	-75.8	-190.5	-21.1	-80.7	-231.9
COc1ccc(C(=O)N=c2sc3c(C)ccc(OC)c3n2C)cc1	-27.1	-298.7	-83.3	-106.6	-29.7	-114.6	.	-336.6
Cc1c(-c2nc(N)nc(Nc3ccccc3F)n2)oc2ccccc12	-160.0	-181.8	-109.9	-145.8	-200.2	-178.3	-98.7	.
SMILES	KLF5 inhibitor	697 NFkB inh	Mdm2-MdmX inh	Gli-Sufu block	Jurkat NFkB inh	aSyn 5UTR inh	Jurkat NFkB conf	697 NFkB conf
COc1ccc(C(=O)Nc2ccc(NC(=O)Cc3ccccc3)cn2)cc1	-28.7	7.6	-15.9	-17.5	-1.9	-24.9	.	.
CC(=O)Nc1cccc(-c2csc(Nc3ccc(Cl)cn3)n2)c1	-165.7	-194.0	-141.9	-132.5	-156.3	-174.5	-76.0	.
COc1cc(NC(C)CCCN)c2ncccc2c1 (stereo not given)	.	44.4*	33.9	19.4	64.9*	2.8	35.6	37.8*
CCCn1c(=O)[nH]c(=O)c2c1nc(-c1cc([N+](=O)[O-])ccc1Cl)n2CCOC	-14.0	13.5	15.1	-7.8	1.9	16.8	.	.
COc1ccc(C(=O)Nc2nnc(SCC(=O)Nc3ccc(NC(C)=O)cc3)s2)c(OC)c1	-96.6	71.0*	-32.4	-26.2	-206.7	-63.1	-129.2	61.4*
COc1ccc(/C=C2\SC(=O)N(CCCC(=O)Nc3cc(Cl)ccc3C(=O)O)C2=O)cc1	.	91.8*	49.7	73.9*	72.5*	.	83.0*	89.8*
CN(C)CCCNc1cc(O)c2ncccc2c1	.	16.7	19.9	18.3	55.5*	.	25.2	.
Cc1cc(C(=O)NC2CCCc3c2cnn3-c2ccc(C)c(C)c2)n(C)n1 (stereo not given)	20.7	49.4*	17.8	81.2*	62.2*	5.8	79.7*	102.2*
Cc1cc(Cl)ccc1NC(=S)NCCc1ccc(Cl)cc1	-9.4	-0.9	11.6	28.2	-0.4	-13.0	.	.
CN(C)c1nc(-c2ccccc2)nc(-c2ccc(Cl)cc2)c1C#N	-15.4	-54.3	30.5	-76.7	-15.9	38.0	.	.
CC1CCCC(NC(=O)CSc2ccc(F)cc2)C1C (stereo not given)	-21.8	8.6	25.1	-10.7	-8.0	-13.3	.	.
O=C(Nc1ccc(F)cc1)c1ccc(CN2CCc3ccccc3C2)cc1	-16.9	-12.8	24.4	0.9	58.2*	-23.9	41.7	.
Cc1ccc(OCc2nc(-c3cccs3)no2)c([N+](=O)[O-])c1	-145.8	-274.3	-201.0	-138.7	-248.5	-64.2	-162.5	-353.2
O=c1c2ccccc2cnn1-c1ccc2ccccc2c1	-151.6	-289.9	-104.9	-82.8	-207.0	-36.3	-123.0	-293.9
COc1ccc(C(=O)N/C(=C\c2cn(S(=O)(=O)N(C)C)c3ccccc23)C(=O)NCCN2CCOCC2)cc1	-1.3	16.6	7.7	-7.5	11.2	25.5	.	.
CCn1c(SCC(=O)Nc2ccc(F)cc2)nnc1-c1cnccn1	8.1	-12.0	4.6	-6.0	11.6	-4.6	.	.
Cc1cnc(C(=O)OCC(=O)Nc2ccc(OCc3ccccc3)cc2)cn1	.	-43.6	-12.1	-26.2	-66.1	.	.	.
Clc1ccc(OCc2nc(-c3ccccn3)no2)c(Br)c1	-219.5	-244.4	-33.1	-83.1	-165.1	17.5	-118.8	.
Cc1cc(C)c(NN=c2c(=O)c3ccccc3c2=O)c(C)c1	-13.4	-132.8	-93.1	-15.4	-189.8	-125.0	-62.3	.
CCOc1ccc(S(=O)(=O)c2c(C(=O)c3ccc(C)cc3)cnc3cc4c(cc23)OCCO4)cc1	-3.9	-8.3	29.8	4.6	9.2	-13.7	.	.
O=C(Nc1nc2c(s1)CCCC2)c1ccc(Br)s1	-166.0	-221.3	-172.6	-51.9	-190.1	-93.3	-104.8	.
Cc1ccc2c(c1)Cc1nc3ccccc3nc1-2	-21.4	-262.3	-68.3	-33.3	-188.5	71.2*	-81.4	-252.0

Screening results as filed in PubChem BioAssay.
